# According to publication PMC12864922, “TDP-43 directly inhibits mRNA accumulation in neurites through modulation of mRNA stability”:
# Whole data set: some 9,900 sequences, median “r (bound/input frequency ratio)” near 0.7, cut for the highest 2% near 6.5. The sample as a whole holds a higher share of the highest values than the screen did.
# B1: ENSMUSG00000031028.199|Tub (ssRNA)
# RNA: GGGAGUUCUACAGUCCGACGAUCGCUUCGAUAUCCGCAUGCUAACCUGCUAGGGUCUAUUCUGCAUGUCCUUUCUCUUCCCAGUUCCAGAGAUGAAACCCCUCCGAGUUAAUGUAUAAGGUUGGAAACCUUUCAGUAGGGAAUCAGGCAGUUCCCUGUUGAAAGUUGUCUGAGUUUUUGCACACCAUUCUGAUCUGAUGUGGCCUGUGCCUGGCUCCUCUAUGAGGACUUCGAGCUGUGCACAGACCUUAGCAGGACCACUGCACACUUUGUGUCUGUGUGACAGGCAGCCCAAGGGUUCUGGCUCUUGCGGUCGCACUAGUGUGGAAUUCUCGGGUGUCAAGG
# B2: ENSMUSG00000090935.60|Synj2bp (ssRNA)
# RNA: GGGAGUUCUACAGUCCGACGAUCGCUUCGAUAUCCGCAUGCUAAUUACCUGCACCUGGAUAUGGGACAGUAGGCUUUUACACUGUUCUUGUGAAUAGGUUUGUAAGCUUCAAAGUCUGCUUUACUUUAUCUUCUGUUAUGAUUGCCUUUGUCAGCAUAGGCAGGAGUCCUUUAGGAUUUCUGCCUAUCAGUAAAAGAAGUAUGUAACCCAAGUUCUACCUUCAGUGGAUUAAAGUUUCAUUAAGUGAAAAUGGAAAGAAAGUAGAAUUACUUGGUAAGAGGCCAAAUGAGGAUACAGAGGCUGCUCUUGCGGUCGCACUAGUGUGGAAUUCUCGGGUGUCAAGG
# B3: ENSMUSG00000042529.476|Kcnj12 (ssRNA)
# RNA: GGGAGUUCUACAGUCCGACGAUCGCUUCGAUAUCCGCAUGCUAAGAUGUAGGCAACAAGACUAGACCACAUUAAAUGCAUUUUGAUCUCUUUGAAUGCUACUGUGUUGAGAUGUGCGUCUCACUGGCCUCUGCCUGCCUCUCCCGCCUGCGGAGCACUUACACUUCCUGGGGCCCCUGCAGCUGGACCAUGUACAGGGCUCCCUGGGGCUUGUCCUCAGGGGCAGAGAAGGACAUGGUGGCAGCAGCACUGAGAACAGGAGCAUGGCCUCUCUCAGACCCCAGGGCAGUCAUUCAGUCUUUUCCUCUUGCGGUCGCACUAGUGUGGAAUUCUCGGGUGUCAAGG
# B4: ENSMUSG00000058297.104|Spock2 (ssRNA)
# RNA: GGGAGUUCUACAGUCCGACGAUCGCUUCGAUAUCCGCAUGCUAACCACGGUCUUGUGGUGAUGAGGCAGGACCUGUACACACAGCAAGGCUUACUAUCCGUCUCCUGACAUCCGAAGAGCUCGUCGCAGGUGUGUCUAAUGGCCCUUGGGCUGCACGUGGUUAAGCAUAGCUGUCUCUGUGGCCCAACACAAAGAGGUAAACUUACUUAAAACACAGGGGUUUUGUUGCUGUUUGUUUUUUGUUAGUUUGUUUGUUGAUAAUUGGAUUGAGGAGUUAAUCCUCUGUCACAAUGUCAAAAGCAUCUCUUGCGGUCGCACUAGUGUGGAAUUCUCGGGUGUCAAGG
# B5: ENSMUSG00000043670.53|Diras1|229:234 (ssRNA)
# RNA: GGGAGUUCUACAGUCCGACGAUCGCUUCGAUAUCCGCAUGCUACCUACAGUAAGGUUGGGCUCCAUCCCUGCCUCUUCACACCUCCAUAGCUUCAUCCUUUGCAGACCUCUCCCUCUAUAUCUCUUUGCUCCCCCACCCCCAUUCUAUCUGCACCCCACAACCACACACUGGAGGUUUGAUCCCUGUGGAUCUGAAAACAGGGACCUGGCUAAGGAACUGCUCAUCCCAGUCAGGCCCAGAGAGGUUACCUUGCCUCUCCAUCUCUGUCCCACACACCCCAGCCAUGCCCACUGUCCCUGUCCCUCUUGCGGUCGCACUAGUGUGGAAUUCUCGGGUGUCAAGG
# B6: ENSMUSG00000029636.33|Wasf3|33:37;79:83 (ssRNA)
# RNA: GGGAGUUCUACAGUCCGACGAUCGCUUCGAUAUCCGCAUGCUAUCCCUGUAGCUUUAGUCCCUUUUGUAUUAACACACACAUUUGCUUCUGCACAUCCUUCUGGAUUUGUUGAGUAUUUACACACAAAUACUUAAGUGCCACAGAACACAGCACACCGUGCUGCACACCAGGAAACUCGCAGUAUUAGUGCAUCACCCUGGAACAGCAUCUUGCUUCCCUCUCAGCCGUGAGAGUCCCCUCUCCUGUCCAUCCUGAUUUGGUGGGCUUGCCACGUAUCUGCGCAGCUGCCCCACGUCAGCUCUCUCUUGCGGUCGCACUAGUGUGGAAUUCUCGGGUGUCAAGG
# B7: ENSMUSG00000004113.19|Cacna1b|119:123 (ssRNA)
# RNA: GGGAGUUCUACAGUCCGACGAUCGCUUCGAUAUCCGCAUGCUAACCCUUACCUAGGGCAGCGUCUGGACAGUGAGGCCUCCGCCCACACCCUGCCUGAGGAUACACUCACCUUUGAAGAGGCAGUGGCCACCAACUCUGGCCGCUCCUCCAGGACUUCCUAACACACCUCCCUCACUUCCCAAUCCCACCCUCUCCGCCGUGUACCCAAUGGCUAUCACUGCACUUUGGGACUCAGCACUGGCGUCCGGGCGCGGCACAGCUACCACCACCCCGAUCAGGACCACUGGUGCUAGCUGCACCACCUCUUGCGGUCGCACUAGUGUGGAAUUCUCGGGUGUCAAGG
# B8: ENSMUSG00000028439.137|Fam219a (ssRNA)
# RNA: GGGAGUUCUACAGUCCGACGAUCGCUUCGAUAUCCGCAUGCUAUGCAUCUGUCUCUCUGCCUCAUCCCCACACCGCCCUGCCACCCCCAGUCUUCUGUCUAUUGGUUCCAGGCUGGAAGCAAGAGAUAAGGCUGGCCUCCUGUGCCCCAUUGCCAUUUCACCCUAGCUCAAAGUCCAGGAGCCAGGCUUCCAGAAAGGCUCUUCAAGAGCAAGCUUAAGGAAAUACAGUGAGCCAAGUGGCUGUAUGAUAUGGUAUGGUAUGGUAUGGUAUGGUAUGGUAUGGUAUGCACAUGUGUGUGCAUGCUCUUGCGGUCGCACUAGUGUGGAAUUCUCGGGUGUCAAGG
# B9: ENSMUSG00000028439.141|Fam219a (ssRNA)
# RNA: GGGAGUUCUACAGUCCGACGAUCGCUUCGAUAUCCGCAUGCUACCACACCGCCCUGCCACCCCCAGUCUUCUGUCUAUUGGUUCCAGGCUGGAAGCAAGAGAUAAGGCUGGCCUCCUGUGCCCCAUUGCCAUUUCACCCUAGCUCAAAGUCCAGGAGCCAGGCUUCCAGAAAGGCUCUUCAAGAGCAAGCUUAAGGAAAUACAGUGAGCCAAGUGGCUGUAUGAUAUGGUAUGGUAUGGUAUGGUAUGGUAUGGUAUGGUAUGCACAUGUGUGUGCAUGUGUGUGUGCCUGUGUGUGUGCGUGCUCUUGCGGUCGCACUAGUGUGGAAUUCUCGGGUGUCAAGG
# B10: ENSMUSG00000028439.147|Fam219a (ssRNA)
# RNA: GGGAGUUCUACAGUCCGACGAUCGCUUCGAUAUCCGCAUGCUAGGUUCCAGGCUGGAAGCAAGAGAUAAGGCUGGCCUCCUGUGCCCCAUUGCCAUUUCACCCUAGCUCAAAGUCCAGGAGCCAGGCUUCCAGAAAGGCUCUUCAAGAGCAAGCUUAAGGAAAUACAGUGAGCCAAGUGGCUGUAUGAUAUGGUAUGGUAUGGUAUGGUAUGGUAUGGUAUGGUAUGCACAUGUGUGUGCAUGUGUGUGUGCCUGUGUGUGUGCGUGUGCGUGUGUGUAUGUGUGUGCGUGUGUGUGUGUGUGCUCUUGCGGUCGCACUAGUGUGGAAUUCUCGGGUGUCAAGG
# B11: ENSMUSG00000028439.140|Fam219a (ssRNA)
# RNA: GGGAGUUCUACAGUCCGACGAUCGCUUCGAUAUCCGCAUGCUAUCAUCCCCACACCGCCCUGCCACCCCCAGUCUUCUGUCUAUUGGUUCCAGGCUGGAAGCAAGAGAUAAGGCUGGCCUCCUGUGCCCCAUUGCCAUUUCACCCUAGCUCAAAGUCCAGGAGCCAGGCUUCCAGAAAGGCUCUUCAAGAGCAAGCUUAAGGAAAUACAGUGAGCCAAGUGGCUGUAUGAUAUGGUAUGGUAUGGUAUGGUAUGGUAUGGUAUGGUAUGCACAUGUGUGUGCAUGUGUGUGUGCCUGUGUGUGCUCUUGCGGUCGCACUAGUGUGGAAUUCUCGGGUGUCAAGG
# B12: ENSMUSG00000028439.148|Fam219a (ssRNA)
# RNA: GGGAGUUCUACAGUCCGACGAUCGCUUCGAUAUCCGCAUGCUAAGGCUGGAAGCAAGAGAUAAGGCUGGCCUCCUGUGCCCCAUUGCCAUUUCACCCUAGCUCAAAGUCCAGGAGCCAGGCUUCCAGAAAGGCUCUUCAAGAGCAAGCUUAAGGAAAUACAGUGAGCCAAGUGGCUGUAUGAUAUGGUAUGGUAUGGUAUGGUAUGGUAUGGUAUGGUAUGCACAUGUGUGUGCAUGUGUGUGUGCCUGUGUGUGUGCGUGUGCGUGUGUGUAUGUGUGUGCGUGUGUGUGUGUGUGUGUUGUCUCUUGCGGUCGCACUAGUGUGGAAUUCUCGGGUGUCAAGG
# B13: ENSMUSG00000028439.138|Fam219a (ssRNA)
# RNA: GGGAGUUCUACAGUCCGACGAUCGCUUCGAUAUCCGCAUGCUAUGUCUCUCUGCCUCAUCCCCACACCGCCCUGCCACCCCCAGUCUUCUGUCUAUUGGUUCCAGGCUGGAAGCAAGAGAUAAGGCUGGCCUCCUGUGCCCCAUUGCCAUUUCACCCUAGCUCAAAGUCCAGGAGCCAGGCUUCCAGAAAGGCUCUUCAAGAGCAAGCUUAAGGAAAUACAGUGAGCCAAGUGGCUGUAUGAUAUGGUAUGGUAUGGUAUGGUAUGGUAUGGUAUGGUAUGCACAUGUGUGUGCAUGUGUGUGCUCUUGCGGUCGCACUAGUGUGGAAUUCUCGGGUGUCAAGG
# Molecular target: TDP-43 (Homo sapiens, UniProt Q13148 1-414)
# Sequence (Q13148 whole entry): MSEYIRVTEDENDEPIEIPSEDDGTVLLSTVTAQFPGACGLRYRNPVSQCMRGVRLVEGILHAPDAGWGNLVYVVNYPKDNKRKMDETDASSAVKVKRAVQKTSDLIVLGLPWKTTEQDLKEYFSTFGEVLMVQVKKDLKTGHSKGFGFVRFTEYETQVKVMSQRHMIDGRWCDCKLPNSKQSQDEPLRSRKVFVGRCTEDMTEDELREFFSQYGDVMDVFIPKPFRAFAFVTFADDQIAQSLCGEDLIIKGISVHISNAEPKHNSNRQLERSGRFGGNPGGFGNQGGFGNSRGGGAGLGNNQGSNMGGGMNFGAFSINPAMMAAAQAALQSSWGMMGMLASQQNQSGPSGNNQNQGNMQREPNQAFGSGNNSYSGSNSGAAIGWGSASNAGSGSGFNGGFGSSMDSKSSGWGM
# Assay: RNA Bind-n-Seq with designed 260-mer pool; 25 mM Tris-HCl, 150 mM KCl, 3 mM MgCl2, BSA (printed 500 mg/mL), 20 units/mL SUPERase IN; pH not stated; 500 nM RNA pool, 1 h, 4 C; TDP-43 5, 50, 500 nM; high values mean tight binding
# Conditions: protein: recombinant; tags: SBP (GST cleaved off with PreScission; pGEX-GST-SBP)
# Outline: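 Streptavidin beads captured recombinant SBP-tagged TDP-43 at 5, 50 or 500 nM, and the beads were incubated for 1 h at 4 °C with 500 nM of an in vitro-transcribed pool of 260-nt 3′ UTR oligos in 25 mM Tris-HCl, 150 mM KCl, 3 mM MgCl2, BSA and SUPERase IN. After washing, bound RNA was eluted with biotin, reverse transcribed, PCR-amplified and sequenced. Binding is reported as R, the mapped-read-normalized abundance of each oligo in the bound sample divided by its abundance in the input. Two independent protein batches served as duplicates.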
row,Binder,binding signal
1,B1,1.55 R (bound/input frequency ratio)
2,B2,0.778 R (bound/input frequency ratio)
3,B3,0.564 R (bound/input frequency ratio)
4,B4,0.391 R (bound/input frequency ratio)
5,B5,2.98 R (bound/input frequency ratio)
6,B6,0.758 R (bound/input frequency ratio)
7,B7,1.6 R (bound/input frequency ratio)
8,B8,1.7 R (bound/input frequency ratio)
9,B9,3.58 R (bound/input frequency ratio)
10,B10,7.43 R (bound/input frequency ratio)
11,B11,2.02 R (bound/input frequency ratio)
12,B12,7.16 R (bound/input frequency ratio)
13,B13,1.6 R (bound/input frequency ratio)
